Experimental data reported in PubChem BioAssay (Tox21).
Where “and” joins values, the source holds several entries; their conditions need not be identical. Identical values can stand only once. Results filed as inconclusive are left out. Where a call stands in place of a potency, no number is given. Some structures have more than one record in an assay (separate samples or runs), and their calls can disagree. Calls of active or inactive are those of the source. Unless noted, the call rests on the fitted dose curve; in most records, active means well fitted curve in the direction sought with a large enough effect in the repeat runs; inconclusive means weak or mixed curves; inactive means no such curve, though single readings can be large; an effect the other way counts as inactive or inconclusive.

Tests used:
[1] = qHTS assay to identify small molecule antagonists of the glucocorticoid receptor (GR) signaling pathway - cell viability counter screen (AID 720693); further: nearly all actives have a fitted effect of over 55% in size
[2] = qHTS assay for identifying genotoxic compounds that show differential cytotoxicity against isogenic chicken DT40 cell lines with known DNA damage response pathways - wild type cell line (AID 743012); further: nearly all actives have a fitted effect of over 60% in size
How it was run: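 Cytotoxicity in repair-proficient parental chicken DT40 cells serves as the comparator for Rad54/Ku70- and Rev3-deficient lines. Cells were exposed to compounds for 40 h at 37 C/5% CO2, and ATP-based luminescence (CellTiter-Glo) measured viability.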

[3] = qHTS assay for identifying genotoxic compounds that show differential cytotoxicity against isogenic chicken DT40 cell lines with known DNA damage response pathways - Rev3 mutant cell line (AID 743014); further: nearly all actives have a fitted effect of over 55% in size
[4] = qHTS assay for identifying genotoxic compounds that show differential cytotoxicity against isogenic chicken DT40 cell lines with known DNA damage response pathways - Rad54/Ku70 mutant cell line (AID 743015); further: nearly all actives have a fitted effect of over 60% in size
[5] = qHTS assay to identify small molecule antagonists of the androgen receptor (AR) signaling pathway - cell viability counter screen (AID 743033; further: nearly all actives have a fitted effect of over 45% in size)
[6] = biological target: Androgen receptor (Homo sapiens) (UniProt P10275); assay: qHTS assay to identify small molecule antagonists of the androgen receptor (AR) signaling pathway (AID 743035; active means well fitted inhibition curve with a large enough effect in the signal ratio in the repeat runs, not every such curve was filed as active; the % refers to the signal ratio)
Sequence of Androgen receptor (Homo sapiens) (P10275 whole entry, looked up): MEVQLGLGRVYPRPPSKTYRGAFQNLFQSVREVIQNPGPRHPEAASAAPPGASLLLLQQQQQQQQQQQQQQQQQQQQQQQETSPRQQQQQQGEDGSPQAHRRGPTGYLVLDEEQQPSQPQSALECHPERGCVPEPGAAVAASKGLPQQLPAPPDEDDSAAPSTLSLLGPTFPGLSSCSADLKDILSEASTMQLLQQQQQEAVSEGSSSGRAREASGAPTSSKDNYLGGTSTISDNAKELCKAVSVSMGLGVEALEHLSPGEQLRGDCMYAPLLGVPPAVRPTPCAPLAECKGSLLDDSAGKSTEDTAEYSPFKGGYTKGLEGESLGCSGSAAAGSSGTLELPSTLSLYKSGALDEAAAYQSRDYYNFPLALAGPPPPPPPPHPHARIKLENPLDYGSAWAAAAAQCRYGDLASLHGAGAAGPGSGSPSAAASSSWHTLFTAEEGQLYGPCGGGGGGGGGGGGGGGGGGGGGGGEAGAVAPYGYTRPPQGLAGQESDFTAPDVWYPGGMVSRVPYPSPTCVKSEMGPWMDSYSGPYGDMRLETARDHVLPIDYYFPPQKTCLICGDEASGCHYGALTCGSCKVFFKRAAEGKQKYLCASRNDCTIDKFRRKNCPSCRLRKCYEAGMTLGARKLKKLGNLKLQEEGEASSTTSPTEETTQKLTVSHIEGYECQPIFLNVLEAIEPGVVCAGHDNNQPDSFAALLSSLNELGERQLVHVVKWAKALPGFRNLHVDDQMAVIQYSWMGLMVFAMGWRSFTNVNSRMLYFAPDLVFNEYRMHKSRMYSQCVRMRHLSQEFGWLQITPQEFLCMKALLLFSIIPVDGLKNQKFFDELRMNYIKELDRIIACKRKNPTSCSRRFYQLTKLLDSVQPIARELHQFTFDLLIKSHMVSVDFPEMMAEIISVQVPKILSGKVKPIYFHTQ
How it was run: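 Steps: seed AR-UAS-bla GripTite HEK293 cells, incubate 4 h at 37C; pin in test compound, then add agonist R1881; incubate 16 h at 37C; add LiveBLAzer B/G FRET substrate, 2 h at room temperature; read fluorescence.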

[7] = biological target: Androgen receptor (Homo sapiens) (UniProt P10275); assay: qHTS assay to identify small molecule agonists of the androgen receptor (AR) signaling pathway (AID 743036; active means well fitted activation curve with a large enough effect in the signal ratio in the repeat runs, with a control signal flat, not every such curve was filed as active; the % refers to the signal ratio)
How it was run: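 AR-UAS-bla HEK293 cells, plated 4 h before dosing, were treated with compound for 16 h at 37C. beta-Lactamase reporter read after 2 h with LiveBLAzer B/G FRET substrate at room temperature.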

[8] = biological target: Androgen receptor (Homo sapiens) (UniProt P10275); assay: qHTS assay to identify small molecule agonists of the androgen receptor (AR) signaling pathway using the MDA cell line (AID 743040; further: nearly all actives have a fitted effect of over 20% in size)
How it was run: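 Luciferase read-out, ONE-Glo, 30 min RT. Cells: MDA-kb2 AR-luc, MMTV promoter with AR and GR response elements. Compound exposure 16 h, 37C, 0% CO2, after 5 h pre-incubation. qHTS agonist mode.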

[9] = qHTS assay to identify small molecule antagonists of the androgen receptor (AR) signaling pathway using the MDA cell line - cell viability counter screen (AID 743041; further: nearly all actives have a fitted effect of over 45% in size)
How it was run: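 Cytotoxicity counter screen: MDA-kb2 AR-luc cells, compound + R1881, 16 h, 37C, 0% CO2; CellTiter-Fluor added at 15.5 h, fluorescence read after 30 min.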

[10] = biological target: Androgen receptor (Homo sapiens) (UniProt P10275); assay: qHTS assay to identify small molecule antagonists of the androgen receptor (AR) signaling pathway using the MDA cell line (AID 743042; further: nearly all actives have a fitted effect of over 55% in size)
How it was run: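 MDA-kb2 breast carcinoma cells carrying MMTV-luciferase (AR/GR responsive) were co-treated with compounds and the agonist R1881 for 16 h at 37C. Inhibition read as ONE-Glo luminescence; CellTiter-Fluor fluorescence measured in parallel for cytotoxicity.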

[11] = qHTS assay to identify small molecule antagonists of the thyroid receptor (TR) signaling pathway - cell viability counter screen (AID 743064); further: nearly all actives have a fitted effect of over 50% in size
How it was run: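 GH3.TRE-Luc rat pituitary cells dosed after 4 hr plating, co-stimulated with T3 at 1 nM final, incubated 23.5 h at 37 C. Viability measured in the same wells by CellTiter-Fluor fluorescence after 30 min further at 37 C.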

[12] = qHTS assay to identify small molecule antagonists of the thyroid receptor (TR) signaling pathway (AID 743065); further: series mostly up to about 70 µM; nearly all actives have a fitted effect of over 55% in size
How it was run: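 GH3.TRE-Luc rat pituitary cells (two TREs driving luciferase) were dosed with compound, then stimulated with 1 nM T3 (final) for 23.5 h at 37 C. ONE-Glo luminescence was the read-out, with CellTiter-Fluor fluorescence as the cytotoxicity counter-screen.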

[13] = system: thyroid hormone receptor (rat, GH3 cells); assay: qHTS assay to identify small molecule agonists of the thyroid receptor (TR) signaling pathway (AID 743066; calls by dose curve)
[14] = biological target: Estrogen receptor (Homo sapiens) (UniProt P03372); assay: qHTS assay to identify small molecule antagonists of the estrogen receptor alpha (ER-alpha) signaling pathway (AID 743069; active means well fitted curve in the direction sought with a large enough effect in the signal ratio in the repeat runs, not every such curve was filed as active; the % refers to the signal ratio)
Sequence of Estrogen receptor (Homo sapiens) (P03372 whole entry, looked up): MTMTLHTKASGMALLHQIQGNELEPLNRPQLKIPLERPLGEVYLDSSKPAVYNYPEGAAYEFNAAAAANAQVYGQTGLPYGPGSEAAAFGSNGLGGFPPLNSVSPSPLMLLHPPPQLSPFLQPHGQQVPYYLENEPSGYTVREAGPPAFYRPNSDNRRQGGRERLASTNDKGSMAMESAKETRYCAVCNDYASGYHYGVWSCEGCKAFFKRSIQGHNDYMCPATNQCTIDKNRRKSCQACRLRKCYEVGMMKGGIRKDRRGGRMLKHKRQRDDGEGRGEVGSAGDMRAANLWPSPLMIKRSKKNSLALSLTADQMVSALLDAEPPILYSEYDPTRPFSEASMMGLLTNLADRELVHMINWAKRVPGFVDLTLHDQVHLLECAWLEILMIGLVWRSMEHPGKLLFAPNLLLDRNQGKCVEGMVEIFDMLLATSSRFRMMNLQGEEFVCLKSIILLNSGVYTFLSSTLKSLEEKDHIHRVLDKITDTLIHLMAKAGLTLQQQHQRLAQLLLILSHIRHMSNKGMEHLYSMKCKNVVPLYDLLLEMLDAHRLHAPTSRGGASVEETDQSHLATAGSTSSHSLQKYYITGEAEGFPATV
How it was run: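 Beta-lactamase FRET fluorescence is read after 2 hr at room temperature with LiveBLAzer B/G substrate. Before that, ER-alpha-bla HEK293 cells sit 4 hr after plating, then receive compound plus 17beta-estradiol and incubate 18 hr at 37C.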

[15] = qHTS assay to identify small molecule antagonists of the estrogen receptor alpha (ER-alpha) signaling pathway - cell viability counter screen (AID 743074; calls by dose curve;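 further: HEK293 cells carrying ER-alpha-UAS-bla reporter stimulated with 17beta-estradiol; nearly all actives have a fitted effect of over 45% in size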)
[16] = biological target: Estrogen receptor (Homo sapiens) (UniProt P03372); assay: qHTS assay to identify small molecule agonists of the estrogen receptor alpha (ER-alpha) signaling pathway (AID 743075; calls by dose curve;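 further: HEK293 GripTite cells with ER-alpha and UAS-driven beta-lactamase reporter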)
[17] = biological target: Estrogen receptor (Homo sapiens) (UniProt P03372); assay: qHTS assay to identify small molecule agonists of the estrogen receptor alpha (ER-alpha) signaling pathway using the BG1 cell line (AID 743079); further: nearly all actives have a fitted effect of over 20% in size; further: potency means the concentration at half of the fitted maximal effect
[18] = qHTS assay to identify small molecule antagonists of the estrogen receptor alpha (ER-alpha) signaling pathway using the BG1 cell line - cell viability counter screen (AID 743081);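 further: compound given together with 17beta-estradiol as the ER stimulus; series mostly up to about 70 µM; nearly all actives have a fitted effect of over 45% in size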
Aromatase (Homo sapiens) = Aromatase (Homo sapiens) (UniProt P11511); assay: qHTS assay to identify aromatase inhibitors (AID 743083)
Sequence of Aromatase (Homo sapiens) (P11511 whole entry, looked up): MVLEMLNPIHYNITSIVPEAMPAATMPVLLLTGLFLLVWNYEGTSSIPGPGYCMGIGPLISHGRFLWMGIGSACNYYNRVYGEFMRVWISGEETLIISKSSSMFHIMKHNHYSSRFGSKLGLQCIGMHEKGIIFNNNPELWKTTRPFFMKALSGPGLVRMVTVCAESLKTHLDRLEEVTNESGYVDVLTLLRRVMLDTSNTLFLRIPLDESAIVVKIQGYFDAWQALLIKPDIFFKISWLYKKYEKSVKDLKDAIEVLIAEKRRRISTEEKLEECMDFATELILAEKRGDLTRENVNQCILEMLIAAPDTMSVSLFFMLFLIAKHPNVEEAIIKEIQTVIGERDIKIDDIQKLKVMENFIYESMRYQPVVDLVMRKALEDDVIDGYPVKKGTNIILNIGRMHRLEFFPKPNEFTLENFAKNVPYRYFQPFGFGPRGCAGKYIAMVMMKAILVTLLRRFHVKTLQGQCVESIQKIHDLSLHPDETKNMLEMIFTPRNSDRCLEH

[19] = qHTS assay to identify small molecule antagonists of the estrogen receptor alpha (ER-alpha) signaling pathway using the BG1 cell line (AID 743080; calls by dose curve;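 further: BG1 cells stimulated with 17beta-estradiol alongside compound; series mostly up to about 70 µM; nearly all actives have a fitted effect of over 25% in size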)
How it was run: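 After 5 days in phenol-red-free 10% charcoal-stripped FBS medium, BG1-Luc-4E2 cells were seeded, left 24 h at 37 C, co-treated with compounds and 17beta-estradiol for 21.5 h, then assayed for viability and luciferase.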

SMILES | Potency [1] | Potency [2] | Potency [3] | Potency [4] | Potency [5] | Potency [6] | Potency [7] | Potency [8] | Potency [9] | Potency [10] | Potency [11] | Potency [12] | Potency [13] | Potency [14] | Potency [15] | Potency [16] | Potency [17] | Potency [18] | Potency (Aromatase (Homo sapiens)) | Potency [19]
C[N+]1(CCCCC[N+]2(C)CCCC2)CCCC1 | inactive | inactive | inactive | inactive | inactive | inactive | inactive | inactive | inactive | inactive | inactive | inactive | inactive | inactive | inactive | inactive | inactive | inactive | inactive | –
Cc1cc(C(=O)NCCc2ccc(S(=O)(=O)NC(=O)NN3CCCCCC3)cc2)no1 | inactive | inactive | inactive | inactive | inactive | inactive | inactive | inactive | inactive | inactive | inactive | inactive | inactive | – | inactive | – | – | inactive | inactive | –
NC(N)=NCC1COC2(CCCCC2)O1 (stereo unspecified) | inactive | inactive | inactive | inactive | inactive | inactive | – | inactive | inactive | inactive | inactive | inactive | inactive | – | inactive | – | – | inactive | inactive | –
Nc1c(CC(=O)O)cccc1C(=O)c1ccccc1 | inactive | inactive | inactive | inactive | inactive | inactive | – | inactive | inactive | inactive | inactive | inactive | inactive | inactive | inactive | inactive | inactive and 10.6 µM (active) | inactive | inactive | inactive
CC1(C)S[C@@H]2[C@H](NC(=O)[C@H](N)c3ccc(O)cc3)C(=O)N2[C@H]1C(=O)O | inactive | inactive | inactive | inactive | inactive | – | inactive | inactive | inactive | – | inactive | – | inactive | – | inactive | – | – | inactive | inactive | –
CCC[C@@H]1C[C@@H](C(=O)N[C@@H]([C@H]2O[C@H](SC)[C@H](OP(=O)(O)O)[C@@H](O)[C@H]2O)[C@H](C)Cl)N(C)C1 | inactive | inactive | inactive | inactive | inactive | inactive | inactive | inactive | inactive | inactive | inactive | inactive | inactive | inactive | inactive | inactive | inactive | inactive | inactive | –
